# Measured values: the supplement of paper PMC3334620
# The full ranking holds about 33,000 sequences; the median of “E-score (-0.5 to 0.5)” is about -0.016, and the highest 2% start at about 0.31. This is one part of a sample in which the highest values are shown more often than they occur.
# Biological target: Cst6 (UniProt P40535)
# Assay: PBM E-score (8-mer binding enrichment) (E-score (-0.5 to 0.5)); higher = stronger / more preferred TF binding
# Conditions: protein concentration: 200 nM; construct: GST-DNA-binding domain
# Experimental: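 Universal 'all 10-mer' protein binding microarrays (Agilent AMADID 015681) probed with GST-tagged S. cerevisiae TFs (full-length or DBD) made by in vitro transcription/translation (PURExpress), about 100-200 nM. Bound TF was detected with fluorescent anti-GST. Each ungapped 8-mer (which stands for itself and its reverse complement) is scored by the PBM enrichment score (E-score), a modified Wilcoxon-Mann-Whitney statistic from -0.5 to +0.5, computed with the Universal PBM Analysis Suite. Scale: above 0.35 generally sequence-specific binding.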
# Chain of UniProt P40535 (P40535 whole entry): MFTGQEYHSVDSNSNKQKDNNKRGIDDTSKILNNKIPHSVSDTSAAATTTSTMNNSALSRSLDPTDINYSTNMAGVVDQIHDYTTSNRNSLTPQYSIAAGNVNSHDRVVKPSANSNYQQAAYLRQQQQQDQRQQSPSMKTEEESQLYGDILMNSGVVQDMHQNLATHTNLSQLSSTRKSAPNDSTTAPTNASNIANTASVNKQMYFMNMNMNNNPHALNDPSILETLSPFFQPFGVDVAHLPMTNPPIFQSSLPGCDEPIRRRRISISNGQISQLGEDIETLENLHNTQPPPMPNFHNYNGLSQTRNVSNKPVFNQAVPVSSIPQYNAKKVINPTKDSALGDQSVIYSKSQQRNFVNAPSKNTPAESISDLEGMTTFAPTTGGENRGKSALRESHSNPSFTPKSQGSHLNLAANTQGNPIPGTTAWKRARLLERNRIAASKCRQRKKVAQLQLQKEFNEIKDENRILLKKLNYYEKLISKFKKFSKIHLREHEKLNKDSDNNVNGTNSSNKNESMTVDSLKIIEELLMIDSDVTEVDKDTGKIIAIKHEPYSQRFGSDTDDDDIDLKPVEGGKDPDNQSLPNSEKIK
row,Sequence,PBM E-score
1,CCTTTTCG,0.021
2,CTCGAAAC,0.0781
3,AGTATGAC,0.354
4,CCCATGAA,-0.00568
5,ATAATCTA,0.0831
6,CATAATAA,0.267
7,AGAGTCAT,-0.0245
8,TAGCGAGA,-0.0782
9,ATCGTCAC,0.401
10,CTTAGCAA,-0.0618
11,TACCAGAA,0.0986
12,GCACGTAC,-0.00487
13,CTACGTAC,0.00059
14,GGGAAAGA,-0.0768
15,CCGGATCC,-0.199
16,CGTCATAC,0.481
17,GTGAGTTA,0.0284
18,AAATCATC,0.175
19,CGGTCCTC,-0.133
20,CAACACCC,-0.142
21,CTACCTAG,-0.231
22,GCTAACCC,-0.223
23,GTCATTAA,0.394
24,CTACGCAA,0.119
25,AAAAATAA,0.292
26,CTGATGGA,-0.0729

row,Sequence,PBM E-score
1,ATGTCGTG,0.0262
2,ACTAAAGC,0.0156
3,CGTCAATC,0.337
4,AGCACGGC,0.198
5,CGACTACC,-0.363
6,AATATAAG,0.352
7,ACTATGAC,0.264
8,GCACGTCC,-0.0855
9,ATGACGTG,0.491
10,GCCGTCAA,0.0714
11,CACCATTC,0.0213
12,CATCTGAA,0.037
13,CTCGCATC,0.00499
14,TATTTAAA,0.308
15,GGATATCA,-0.0151
16,CTTTAATA,0.201
17,ATCCATGG,-0.138
18,CCGTTATA,-0.00095
19,GAATGATA,0.278
20,ATGTAAAA,0.144
21,CGTAATAC,0.366
22,CACCCTCA,-0.212
23,ACGTGACA,0.248
24,ATAAGAAA,0.327
25,AGATGTCA,0.298
26,GGTAATAA,0.247

row,Sequence,PBM E-score
1,AAACGTCT,0.14
2,ACGGCATC,0.375
3,CATATGAC,0.366
4,GTATGTAA,0.282
5,AATTCAAA,0.23
6,TGACCTCA,0.45
7,AGAGCCCA,-0.263
8,CCTCATCA,0.161
9,GACGAGAA,0.242
10,GCCGTGCC,0.308
11,GTTGGCTA,-0.0861
12,GGTCATTA,0.178
13,CCGTCACC,0.411
14,CTGAGAGC,-0.0922
15,ATTTTTAC,0.201
16,AGCTGTGA,0.135
17,ATCTGGGA,-0.197
18,CCATCAAG,-0.165
19,CCGGCACG,-0.1
20,CAGTCATC,-0.0341
21,CTACATAA,-0.0447
22,ACTGCAGA,-0.0111
23,ATCAGTTC,-0.0191
24,ACACGGCA,0.282
25,AATTTACG,0.296
26,ATACGTCC,0.061

row,Sequence,PBM E-score
1,CCATGACG,0.457
2,AAAAGAGG,-0.121
3,ACGGCACG,0.348
4,AGTGAACG,-0.0226
5,TGATATAA,0.323
6,ACGTAATC,0.484
7,CATACATG,0.0541
8,CGACAGAG,-0.315
9,CCACGTCG,-0.196
10,CAGCCTTA,-0.254
11,CTCATTTA,0.141
12,TCACGTAA,0.415
13,AATATGTC,0.319
14,ATCATTAA,0.28
15,CGGTCACC,0.0497
16,CAAGGTTC,-0.155
17,GATTACAC,0.171
18,AAACGTAG,-0.0946
19,GACGGGTA,-0.0938
20,CTATGACA,0.264
21,ATTATAAT,0.259
22,AGCTTTTC,-0.00677
23,GCATTACA,0.187
24,ATCATCCA,0.0994
25,GCGCGTCC,-0.198
26,ACATATTA,0.312

row,Sequence,PBM E-score
1,TCGTAAGA,0.00239
2,TCAGGAAA,0.053
3,CCAGTTCA,0.0369
4,ACGTTATG,0.333
5,GTGACCTA,0.192
6,AATGAAAT,0.37
7,AAAACATG,0.114
8,TAGTGCCA,-0.123
9,AGGCGGTA,-0.225
10,AGAGATCA,-0.0737
11,AATTCGTC,0.316
12,AGAATGAC,0.354
13,AGGCGTCA,0.256
14,ATAATGTA,0.203
15,CCAAGGAG,-0.0523
16,AAGTCATG,0.185
17,AATCGTCA,0.34
18,ACGACGTG,0.061
19,AATGACGT,0.495
20,AAAACGCG,0.205
21,ATGACCTA,0.346
22,AATGATGA,0.334
23,ATGTCAAG,0.235
24,ACCGAGGG,-0.446
25,ATTATGCG,0.217
26,CTTATATC,0.291

row,Sequence,PBM E-score
1,CTCATCAC,0.146
2,ACGCCGTC,0.389
3,AATTGCGA,-0.111
4,GGGTCATA,-0.0664
5,CCGTAAAC,0.0456
6,AGGTTCGC,-0.315
7,GATGATCC,0.00428
8,CCATATTA,0.0718
9,CGGATGAC,0.321
10,CCGTAAGC,-0.0303
11,CCTCAGAA,-0.0484
12,ATTTTACC,0.264
13,AGAAGTCA,0.0402
14,CGATTACG,0.349
15,GTACGTAA,0.449
16,GCTCGGCA,-0.0691
17,AAAGCTTC,-0.172
18,AAAATCTC,0.0464
19,CGTCACCC,0.466
20,CTGCGTCC,-0.11
21,GTGCCGCA,0.362
22,AAGATGAG,-0.0416
23,CTGACGCC,0.119
24,CCCAGGGC,-0.337
25,AAATTAGC,0.153
26,ACTGGGGG,-0.426

row,Sequence,PBM E-score
1,GACGTTAC,0.315
2,CAGTCATA,0.123
3,AGCCTCGC,-0.0857
4,ACGTATAA,0.309
5,GGGATGAC,0.221
6,CTACTTAC,0.127
7,ACACCACG,-0.0337
8,ACGGCGTC,0.347
9,TGACGCCA,0.466
10,CATTACGC,0.219
11,GCGTAAAC,0.168
12,ATTGTTAG,0.129
13,CCTGATGC,0.0754
14,AAGATGTA,0.169
15,AAGTCACA,0.119
16,GCCGGAGC,-0.249
17,ATAATCAT,0.344
18,AATGGTGA,0.184
19,CCATAGCG,-0.0739
20,CTTACTGA,-0.0696
21,ATACGTCA,0.494
22,ACTTGCTC,-0.198
23,GCAGTGAC,0.17
24,TGCCTAAA,0.0602
25,CTGATGTC,0.287
26,AATACGAC,0.0982

row,Sequence,PBM E-score
1,CCCAGTAC,-0.202
2,AGGCGACT,-0.103
3,GTCATCCA,0.383
4,CCTGGATC,-0.334
5,CATAATAG,0.202
6,ATGATGAG,0.232
7,GGACGGAA,-0.119
8,CATCGCAG,-0.135
9,AGGTCAAG,-0.0961
10,CATGATCA,0.231
11,AGTATGAA,0.0821
12,AGCGTCAT,0.423
13,GTAAGTCA,0.132
14,GAACAAAA,0.186
15,ATTGAGCC,0.197
16,CACACAGG,0.0469
17,TGACGGCA,0.371
18,CAACGTCA,0.471
19,GAGCCTCC,-0.278
20,CCTGGGAA,-0.136
21,GCGCGCGA,0.0433
22,CTAACAGC,-0.00671
23,TGATGCAA,0.418
24,CCAGTGCA,-0.185
25,CCGTACTC,-0.113
26,AGCTAAAG,-0.0194

row,Sequence,PBM E-score
1,GCAGCCCC,-0.349
2,AACGTTAC,0.137
3,GTCATAAA,0.331
4,CTATTCAA,0.197
5,GAGTCAAC,-0.0954
6,CACTAATA,0.211
7,ACCAGGTC,-0.218
8,ACATCACG,0.303
9,GTTACATA,0.228
10,CACGTACC,-0.0025
11,AGGTCATG,0.221
12,ATGACGTC,0.497
13,ATCGTCAG,0.131
14,AATCATCT,0.114
15,CGTCGGAC,-0.178
16,CCGTAAAA,0.0767
17,AAACGTAT,0.276
18,CTTGCGGC,-0.0317
19,ACAGGGGA,-0.218
20,CCTATGAC,0.221
21,AGATCATG,0.137
